Compounds without any hit were thinned out: in the full panel of roughly 83,000, 20% have a hit.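 Cell lines were cultured in 96-well plates, exposed to a single compound concentration, and assessed for percent growth 48 hours later.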 Values without a mark were called inactive. Active and inactive are the calls of the source. Rule for the calls: active = growth percent below 10; inactive = the rest.
Tested on: A549/ATCC NSCLC
Assay: NCI-60 one-dose screen, 48 h (100 = growth as untreated, 0 = no growth, -100 = all killed)
Conditions: 10 µM unless noted

Row | Structure (SMILES) | growth
1 | COc1ccc(C(=O)NC(=O)Nc2ccc3c(c2)NC(=O)/C3=C\c2[nH]c(C)c(CCC(=O)O)c2C)c(F)c1 | 7.84% (active)
2 | Cn1c(I)c(C#C[Si](C)(C)C)c(=O)[nH]c1=O | 86.3%
3 | COC(=O)c1oc2c(C(C)=O)c(OCCCN(C)C)ccc2c1C | 110%
4 | CC(C)NCC(O)COc1ccc(CC(N)=O)cc1 (stereo not drawn) | 106%
5 | O=C(NCCNc1nccc(-c2c(-c3cccc(O)c3)nc3sccn23)n1)Nc1cccc(C(F)(F)F)c1 | 39.3%
6 | CNCCCOc1c(Br)cc(CCNC(=O)/C(Cc2ccc(OC)c(Br)c2)=N/O)cc1Br | 49.7%
7 | COc1cccc(-c2nc3sccn3c2-c2ccnc(NCCNC(=O)c3ccccc3)n2)c1 | 75.3%
8 | O=C(N/N=C1\SCC(=O)N1c1ccccc1)c1cc(-c2cc3ccccc3o2)nn1-c1ccccc1 | 110%
9 | Cc1ccc2c(c1)Nc1ccc(C)cc1C2(C)C | 93.1%
10 | COc1cc(NC(C)CCCN2C(=O)c3ccccc3C2=O)c2nccc(C)c2c1OC (stereo not drawn) | 93.9%
11 | NCC(=O)NS(=O)(=O)OC[C@H]1O[C@@H](n2cnc3c(N)ncnc32)[C@H](O)[C@@H]1O | 9.7% (active)
12 | CCN(CC)CC(=O)Nc1c(C)cccc1C | 104%
13 | Nc1ncnc2c1c(-c1ccc(Oc3ccccc3)cc1)nn2C[C@@H]1SSC[C@H]1O | 21.4%
14 | COc1cc(/C=C\c2cc(/C=C\c3ccc(O)c(OC)c3)n(C(=O)CNc3ccccc3OC)n2)ccc1O | 83.7%
15 | O=C1OC(N(Cc2ccc(Cl)cc2)c2ccccc2)c2ccccc21 (stereo not drawn) | 90.5%
16 | CN(C)CC/C=C1\c2ccccc2Sc2ccc(Cl)cc21 | 74.9%
17 | O=C(Nc1cccc(-n2ccc3c(NC(=O)c4ccccc4)nccc32)c1)Nc1cc(C(F)(F)F)cc(C(F)(F)F)c1 | 7.57% (active)
18 | CCCCC(=O)Nc1nc2ccc(SCCC)cc2s1 | 35.8%
19 | CCN(CC)c1ccc(C2CC(c3cc(OC)c(OC)c(OC)c3)=NN2)cc1 (stereo not drawn) | 13.7%
20 | c1ccc2nc(Cn3cc[n+](Cc4ccc5ccccc5n4)c3)ccc2c1 | 77.5%

Row | Structure (SMILES) | growth
21 | Clc1ccc(OCc2nc(-c3ccccc3)n[nH]2)c(Cl)c1 | 97.1%
22 | CC(C)CNCC(=O)Nc1ccc(Cc2ccc(NC(=O)CNCC(C)C)cc2)cc1 | 65%
23 | O=C(O)c1ccc(-n2cc(/C=N/Nc3ccc(F)cc3)c(-c3cccc(C(F)(F)F)c3)n2)cc1 | 65.7%
24 | CCCCCCCCCCCCCCCCCCNCc1ccc(Cl)cc1 | -80.7% (active)
25 | COc1ccc(CCNC=O)cc1OC | 107%
26 | O=C(COc1ccc(Cl)cc1Cl)N1N=C(c2ccc(Cl)cc2Cl)CC1(O)c1cc(F)c(Cl)cc1Cl (stereo not drawn) | 107%
27 | Cc1nccc2c3ccc(OCc4cn(Cc5ccc(Br)cc5)nn4)cc3n(CCCc3ccccc3)c12 | 82.6%
28 | COc1ccc(-c2c(C#N)cnc(N)c2-c2nc3cc(C)c(C)cc3[nH]2)cc1 | 27.2%
29 | O=c1c2ccccc2[nH]n1Cc1ccc2c(c1)OCO2 | 99.6%
30 | COc1cc(Nc2ncccc2C(=O)Nc2nc3ccc(F)cc3s2)cc(OC)c1OC | 65.6%
31 | Cc1ccc(Cn2cc(COc3ccc4c5ccnc(C)c5n(CCCc5ccccc5)c4c3)nn2)cc1 | 94.2%
32 | O=C(Nc1ccc(-n2ccc3c(NC(=O)c4ccccc4)ncnc32)cc1)Nc1ccc(Cl)c(C(F)(F)F)c1 | -62.9% (active)
33 | CCCCOc1c(N)cc(Cl)cc1C(=O)OCCN(CC)CC | 86.5%
34 | CC(Cl)(CCl)CS(=O)(=O)c1ccc(Cl)cc1 (stereo not drawn) | 88.9%
35 | CCc1c(C)c2cc3c(c(C)c2oc1=O)OCC(=O)N3 | 47%
36 | Cc1ccc(NC(=O)CN2CCOCC2)cc1Cl | 95.3%
37 | CC1(C)CC(=O)C2=C(C1)OC1=C(C(=O)CC(C)(C)C1)C2c1ccc(OCc2cn(-c3ccc(F)cc3F)nn2)cc1 | 84.3%
38 | COc1cccc(-c2nc3sccn3c2-c2ccnc(NCCNC(=O)Nc3cccc(C(F)(F)F)c3)n2)c1 | 44.4%
39 | CN(C)c1ccc(/C=N/N=C(N)N)cc1 | 70.7%

Tested on: 786-0 renal
Assay: as above
Conditions: 10 µM unless noted

Row | Structure (SMILES) | growth
40 | COc1ccc(C(=O)NC(=O)Nc2ccc3c(c2)NC(=O)/C3=C\c2[nH]c(C)c(CCC(=O)O)c2C)c(F)c1 | 31.2%
41 | Cn1c(I)c(C#C[Si](C)(C)C)c(=O)[nH]c1=O | -10.8% (active)
42 | COC(=O)c1oc2c(C(C)=O)c(OCCCN(C)C)ccc2c1C | 96%
43 | CC(C)NCC(O)COc1ccc(CC(N)=O)cc1 (stereo not drawn) | 97.2%
44 | O=C(NCCNc1nccc(-c2c(-c3cccc(O)c3)nc3sccn23)n1)Nc1cccc(C(F)(F)F)c1 | 79.4%
45 | CNCCCOc1c(Br)cc(CCNC(=O)/C(Cc2ccc(OC)c(Br)c2)=N/O)cc1Br | 40.6%
46 | COc1cccc(-c2nc3sccn3c2-c2ccnc(NCCNC(=O)c3ccccc3)n2)c1 | 78.4%
47 | O=C(N/N=C1\SCC(=O)N1c1ccccc1)c1cc(-c2cc3ccccc3o2)nn1-c1ccccc1 | 102%
48 | Cc1ccc2c(c1)Nc1ccc(C)cc1C2(C)C | 84.7%
49 | COc1cc(NC(C)CCCN2C(=O)c3ccccc3C2=O)c2nccc(C)c2c1OC (stereo not drawn) | 94.2%
50 | NCC(=O)NS(=O)(=O)OC[C@H]1O[C@@H](n2cnc3c(N)ncnc32)[C@H](O)[C@@H]1O | -7.02% (active)
51 | CCN(CC)CC(=O)Nc1c(C)cccc1C | 95.4%
52 | Nc1ncnc2c1c(-c1ccc(Oc3ccccc3)cc1)nn2C[C@@H]1SSC[C@H]1O | 42.7%
53 | COc1cc(/C=C\c2cc(/C=C\c3ccc(O)c(OC)c3)n(C(=O)CNc3ccccc3OC)n2)ccc1O | 97.4%
54 | O=C1OC(N(Cc2ccc(Cl)cc2)c2ccccc2)c2ccccc21 (stereo not drawn) | 91%
55 | CN(C)CC/C=C1\c2ccccc2Sc2ccc(Cl)cc21 | 58.2%
56 | O=C(Nc1cccc(-n2ccc3c(NC(=O)c4ccccc4)nccc32)c1)Nc1cc(C(F)(F)F)cc(C(F)(F)F)c1 | 13.4%
57 | CCCCC(=O)Nc1nc2ccc(SCCC)cc2s1 | 65%
58 | CCN(CC)c1ccc(C2CC(c3cc(OC)c(OC)c(OC)c3)=NN2)cc1 (stereo not drawn) | 23.5%
59 | c1ccc2nc(Cn3cc[n+](Cc4ccc5ccccc5n4)c3)ccc2c1 | 101%

Row | Structure (SMILES) | growth
60 | Clc1ccc(OCc2nc(-c3ccccc3)n[nH]2)c(Cl)c1 | 108%
61 | CC(C)CNCC(=O)Nc1ccc(Cc2ccc(NC(=O)CNCC(C)C)cc2)cc1 | 42.8%
62 | O=C(O)c1ccc(-n2cc(/C=N/Nc3ccc(F)cc3)c(-c3cccc(C(F)(F)F)c3)n2)cc1 | 79.9%
63 | CCCCCCCCCCCCCCCCCCNCc1ccc(Cl)cc1 | -75.1% (active)
64 | COc1ccc(CCNC=O)cc1OC | 99.2%
65 | O=C(COc1ccc(Cl)cc1Cl)N1N=C(c2ccc(Cl)cc2Cl)CC1(O)c1cc(F)c(Cl)cc1Cl (stereo not drawn) | 101%
66 | Cc1nccc2c3ccc(OCc4cn(Cc5ccc(Br)cc5)nn4)cc3n(CCCc3ccccc3)c12 | 67%
67 | COc1ccc(-c2c(C#N)cnc(N)c2-c2nc3cc(C)c(C)cc3[nH]2)cc1 | 25.8%
68 | O=c1c2ccccc2[nH]n1Cc1ccc2c(c1)OCO2 | 93.3%
69 | COc1cc(Nc2ncccc2C(=O)Nc2nc3ccc(F)cc3s2)cc(OC)c1OC | 22.9%
70 | Cc1ccc(Cn2cc(COc3ccc4c5ccnc(C)c5n(CCCc5ccccc5)c4c3)nn2)cc1 | 85.9%
71 | O=C(Nc1ccc(-n2ccc3c(NC(=O)c4ccccc4)ncnc32)cc1)Nc1ccc(Cl)c(C(F)(F)F)c1 | 37%
72 | CCCCOc1c(N)cc(Cl)cc1C(=O)OCCN(CC)CC | 92.8%
73 | CC(Cl)(CCl)CS(=O)(=O)c1ccc(Cl)cc1 (stereo not drawn) | 102%
74 | CCc1c(C)c2cc3c(c(C)c2oc1=O)OCC(=O)N3 | 48.2%
75 | Cc1ccc(NC(=O)CN2CCOCC2)cc1Cl | 95%
76 | CC1(C)CC(=O)C2=C(C1)OC1=C(C(=O)CC(C)(C)C1)C2c1ccc(OCc2cn(-c3ccc(F)cc3F)nn2)cc1 | 120%
77 | COc1cccc(-c2nc3sccn3c2-c2ccnc(NCCNC(=O)Nc3cccc(C(F)(F)F)c3)n2)c1 | 65.6%
78 | CN(C)c1ccc(/C=N/N=C(N)N)cc1 | 103%

From PubChem BioAssay (NCI)
